Where a name gives a salt, the structure may show the parent alone.
test system: NCI-H1688; experiment: inhibition of cell viability relative to untreated control (fraction); higher = stronger growth inhibition, active = 0.5 or more; conditions: 30 µM; 24 h
Description: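 Natural product library (TargetMol, 640 compounds) screened on NCI-H1688 SCLC cells at 30 µM for 24 h; viability by CCK-8 absorbance at 450 nm, normalised to untreated control and expressed as inhibition rate (fraction). Compounds with >50% reduction in viability were selected as hits.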

SMILES | inhibition of cell viability
CCc1c2c(nc3ccc(OC(=O)N4CCC(N5CCCCC5)CC4)cc13)-c1cc3c(c(=O)n1C2)COC(=O)[C@]3(O)CC [Irinotecan] | 0.684 (active)
CC(=O)OCC(=O)[C@@]1(O)CC[C@H]2[C@@H]3CCC4=CC(=O)C=C[C@]4(C)[C@@]3(Cl)[C@@H](Cl)C[C@@]21C [Dichlorisone Acetate] | -0.129 (inactive)
c1coc(CNc2ncnc3[nH]cnc23)c1 [Kinetin] | 0.00365 (inactive)
C=C(C)[C@@H]1CC[C@]2(C(=O)O)CC[C@]3(C)[C@H](CC[C@@H]4[C@@]5(C)CC[C@H](O)C(C)(C)[C@@H]5CC[C@]43C)[C@@H]12 [Betulinic acid] | 0.622 (active)
C#C[C@]1(O)CC[C@H]2[C@@H]3CCc4cc(O)ccc4[C@H]3CC[C@@]21C [Ethynyl estradiol] | 0.639 (active)
C=C1C(=O)[C@]23[C@H](CC[C@@H]1[C@@H]2O)[C@]12CO[C@@]3(O)[C@H](O)[C@H]1C(C)(C)CC[C@@H]2O [Rubescensin A] | 0.984 (active)
COc1cc(/C=C/C(=O)O)ccc1O [Ferulic Acid] | 0.0447 (inactive)
C[C@]12CCC(=O)C=C1CC[C@@H]1[C@@H]2[C@@H](O)C[C@@]2(C)[C@H]1CC[C@]2(O)C(=O)CO [Hydrocortisone] | 0.0716 (inactive)
O=C(/C=C/c1ccc(O)c(O)c1)O[C@H](Cc1ccc(O)c(O)c1)C(=O)O [Rosmarinic acid] | 0.0726 (inactive)
CC[C@H](/C=C/[C@@H](C)[C@H]1CC[C@H]2[C@@H]3CC=C4C[C@@H](O)CC[C@]4(C)[C@H]3CC[C@]12C)C(C)C [Stigmasterol] | -0.0217 (inactive)
C[C@H]1[C@H](OC(=O)CCC(=O)O)O[C@@H]2O[C@@]3(C)CC[C@H]4[C@H](C)CC[C@@H]1[C@@]24OO3 [Artesunate] | 0.726 (active)
CC(C)CCC[C@@H](C)[C@H]1CC[C@H]2[C@@H]3CC[C@H]4CC(=O)CC[C@]4(C)[C@H]3CC[C@]12C [5alpha-Cholestan-3-one] | -0.0937 (inactive)
CC(=O)C1=C(O)C=C2Oc3c(C(C)=O)c(O)c(C)c(O)c3C2(C)C1=O (stereo in doubt) [Usnic Acid] | 0.273 (inactive)
C=C1CC23CCC4C(C)(C(=O)OC5OC(CO)C(O)C(O)C5O)CCCC4(C)C2CCC1(OC1OC(CO)C(O)C(OC2OC(CO)C(O)C(O)C2O)C1OC1OC(C)C(O)C(O)C1O)C3 (stereo not given) [Dulcoside B] | 0.0729 (inactive)
O=C(O)c1cc(O)ccc1O [Gentisic acid] | -0.166 (inactive)
OCc1ccccc1O[C@@H]1O[C@H](CO)[C@@H](O)[C@H](O)[C@H]1O | -0.21 (inactive)
COc1ccc(-c2cc(=O)c3c(O)c(OC)c(O[C@@H]4O[C@H](CO[C@@H]5O[C@@H](C)[C@H](O)[C@@H](O)[C@H]5O)[C@@H](O)[C@H](O)[C@H]4O)cc3o2)cc1 [Pectolinarin] | 0.194 (inactive)
CC(C)=CCC/C(C)=C/CC/C(C)=C/CC/C(C)=C/CC1=C(C)C(=O)c2ccccc2C1=O [Menatetrenone] | -0.0024 (inactive)
C=CC1=C(C)c2cc3[nH]c(cc4nc(cc5[nH]c(cc1n2)c(C)c5CCC(=O)O)C(CCC(=O)O)=C4C)c(C)c3C=C [Protoporphyrin IX] | 0.863 (active)
N[C@@H](Cc1cc(I)c(O)c(I)c1)C(=O)O [3,5-Diiodotyrosine Dihydrate] | 0.24 (inactive)

SMILES | inhibition of cell viability
COc1cc(C=O)ccc1O [Vanillin] | 0.219 (inactive)
OC[C@@H](O)[C@H](O)[C@@H](O)CO [Xylitol] | 0.015 (inactive)
O=C1C[C@@H](c2ccc(O)cc2)Oc2cc(O)cc(O)c21 [Naringenin] | -0.726 (inactive)
COc1ccc(C2CC(=O)c3c(O)cc(OC4OC(COC5OC(C)C(O)C(O)C5O)C(O)C(O)C4O)cc3O2)cc1OC (stereo not given) [Methyl hesperidin] | 0.00735 (inactive)
C1CCN2C[C@@H]3C[C@@H](CN4CCCC[C@@H]34)[C@H]2C1 [(-)-Sparteine sulfate pentahydrate] | 0.237 (inactive)
COc1cc(CCC(=O)O)ccc1O [Hydroferulic acid] | 0.0171 (inactive)
COC(=O)[C@H]1[C@H]2C[C@@H]3c4[nH]c5cc(OC)ccc5c4CCN3C[C@H]2C[C@@H](OC(=O)c2cc(OC)c(OC)c(OC)c2)[C@@H]1OC [Reserpine] | 0.981 (active)
CC(=O)O[C@@]12CO[C@@H]1C[C@H](O)[C@@]1(C)C(=O)[C@H](O)C3=C(C)[C@@H](OC(=O)[C@H](O)[C@@H](NC(=O)OC(C)(C)C)c4ccccc4)C[C@@](O)([C@@H](OC(=O)c4ccccc4)[C@H]21)C3(C)C [Docetaxel] | 0.493 (inactive)
C[C@@H]1O[C@@H](O[C@H]2[C@H](Oc3cc(O)c(C(=O)CCc4ccc(O)cc4)c(O)c3)O[C@H](CO)[C@@H](O)[C@@H]2O)[C@H](O)[C@H](O)[C@H]1O [Naringin dihydrochalcone] | -0.031 (inactive)
C[n+]1cccc(C(=O)[O-])c1 [Trigonelline] | -0.0163 (inactive)
CC1CCC(C(C)C)C(O)C1 (racemic) [DL-Menthol] | 0.0236 (inactive)
CN(C)[C@@H]1C(O)=C(C(N)=O)C(=O)[C@@]2(O)C(O)=C3C(=O)c4c(O)ccc(Cl)c4[C@@](C)(O)[C@H]3C[C@@H]12 [Chlortetracycline hydrochloride] | -0.0618 (inactive)
O=C(O)CCc1ccc(O)cc1 [Phloretic acid] | 0.081 (inactive)
COc1ccc2ccc(=O)oc2c1CC=C(C)C [Osthole] | 0.166 (inactive)
C=C1C(=O)O[C@@H]2C[C@@]3(C)CCCC(=C)[C@@H]3C[C@H]12 [Isoalantolactone] | 0.867 (active)
CC(C)[C@@H](C)/C=C/[C@@H](C)[C@H]1CC[C@H]2C3=CC=C4C[C@@H](O)CC[C@]4(C)[C@H]3CC[C@]12C [Ergosterol] | -0.172 (inactive)
O=c1c(O)c(-c2ccc(O)cc2)oc2cc(O)cc(O)c12 [Kaempferol] | -0.00334 (inactive)
COc1ccccc1O [Guaiacol] | -0.0875 (inactive)
OCc1c[nH]c2ccccc12 [Indole-3-carbinol] | 0.0235 (inactive)
COC(=O)/C=C/c1ccc(O)cc1 [Methyl 4-hydroxycinnamate] | -0.109 (inactive)
